Measurements published in PubChem BioAssay (NCI).
Compounds without any hit were thinned out: in the full panel of roughly 83,000, 20% have a hit.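 A percent growth of 40 corresponds to 60% growth inhibition; 0 means no net growth; -100 means all cells died. Active threshold: below 10.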 Unmarked numbers belong to inactive results. The source made the active and inactive calls.

Legend:
Test in all cases: NCI-60 one-dose screen, 48 h (100 = growth as untreated, 0 = no growth, -100 = all killed)
Settings in all cases: 10 µM unless noted
DU-145 prostate = tested on: DU-145 prostate
K-562 leukemia = tested on: K-562 leukemia
MALME-3M melanoma = tested on: MALME-3M melanoma
MDA-MB-231 breast = tested on: MDA-MB-231 breast
RXF 393 renal = tested on: RXF 393 renal
SF-268 CNS = tested on: SF-268 CNS
SF-295 CNS = tested on: SF-295 CNS
SF-539 CNS = tested on: SF-539 CNS
UACC-257 melanoma = tested on: UACC-257 melanoma
M14 melanoma = tested on: M14 melanoma

| SMILES | growth (DU-145 prostate) | growth (K-562 leukemia) | growth (MALME-3M melanoma) | growth (MDA-MB-231 breast) | growth (RXF 393 renal) | growth (SF-268 CNS) | growth (SF-295 CNS) | growth (SF-539 CNS) | growth (UACC-257 melanoma) | growth (M14 melanoma) |
| --- | --- | --- | --- | --- | --- | --- | --- | --- | --- | --- |
| Nc1c(C(=O)Nc2ccccn2)sc2nc3c(cc12)CCCCCC3 | 11.4% | 7.85% (active) | 20.7% | 49.4% | -8.82% (active) | 35.6% | 0.944% (active) | 6.92% (active) | 49.5% | 7.38% (active) |
| C/C(=N\NC(=O)c1ccncc1)c1ccc(N)cc1 | 107% | 83.6% | 98.5% | 98.4% | 106% | 99.2% | 99.4% | 98.5% | 93% | 102% |
| Cc1cc(C)n(-c2nc(-c3cccs3)c(C#N)c(=O)[nH]2)n1 | 101% | 87.4% | 92.6% | 108% | 115% | 82.3% | 92.3% | 97.5% | 98.7% | 101% |
| O=c1[nH]c2ccccc2cc1-c1nc2ccncc2[nH]1 | 78.8% | 79.1% | 113% | 98.3% | 72.5% | 96.6% | 78.1% | 79.1% | 111% | 87.3% |
| O=C(Nc1nc(-c2ccccc2Cl)cs1)c1cc(-c2ccc(Br)cc2)nc2ccccc12 | 69.3% | 23.5% | 75.1% | 27.3% | 59% | 66.4% | 34.4% | 76.1% | 29.5% | 62.5% |
| Cc1cc(C)c(NC(=O)c2sc3nc4c(cc3c2N)CCCCCC4)c(C)c1 | 66.4% | 16.8% | 57.4% | 88.2% | 65.8% | 59.4% | 38.1% | 60% | 62.8% | 27% |
| CCCCN(CCCC)CC(CN(CC)CC)OC(=O)Nc1ccccc1 (stereo not given) | 99.9% | 76% | 90.3% | 69.7% | 95.1% | 94.9% | 77.5% | 94.4% | 111% | 80.9% |
| CC(C)(C)c1nc2c(s1)c1nc(N)ncc1c1ccc(NS(=O)(=O)c3c(F)cccc3F)c(F)c12 | 49.9% | 66.3% | -31.6% (active) | 29.2% | 13.6% | 79.1% | 60.7% | 79.7% | -13.1% (active) | 7.08% (active) |
| CC(C)(C#N)c1cc(F)cc(C(=O)Nc2cc(Nc3ncccc3-c3ncnc4nc[nH]c34)ccc2F)c1 | 56.1% | 5.97% (active) | -28.4% (active) | 22.4% | 34.1% | 60.6% | 46.1% | 20.8% | 23.7% | 5.28% (active) |
| NS(=O)(=O)c1ccc(N2Cc3cc(Cl)ccc3OC3=C2C(=O)N(CC2CCCCC2)C3=O)cc1 | -94% (active) | -38% (active) | -77% (active) | -74.5% (active) | -89.7% (active) | -83.9% (active) | -19.3% (active) | -99.4% (active) | -79% (active) | -67.7% (active) |
| COc1ccc2[nH]c(-c3ccccc3)c(C=C(C#N)C#N)c2c1 | 35.2% | -11.9% (active) | 55.1% | 57.9% | 22.4% | 49.1% | -35.2% (active) | 14% | 69.8% | 5.54% (active) |
| CCCCn1c(=O)c(/C=C/C(=O)/C=C/c2ccc(OC)cc2)cc2cc(Cl)ccc21 | 53.5% | 25.2% | 119% | 83.8% | 84.5% | 42.6% | 19.9% | 91.8% | 92.1% | 95% |
| COC(=O)c1nc(-c2ccccc2)oc1S(=O)(=O)n1nc(-c2ccccc2)cc1N | 96.2% | 4.99% (active) | 2.22% (active) | 103% | 103% | 87.5% | 97.5% | 80.7% | 52% | 76% |
| C=C1C(=O)O[C@H]2[C@H]1CC/C(COC(=O)c1c[nH]c3ccccc13)=C\CC[C@@]1(C)O[C@@H]21 | -68.6% (active) | -16.1% (active) | -73.7% (active) | -68.8% (active) | -90.6% (active) | -40.8% (active) | 50.2% | -61.3% (active) | -58.8% (active) | -64.7% (active) |
| Sc1cccc2cccnc12 | 27.1% | 9% (active) | 10.9% | 33.8% | 13.4% | 34.1% | 47.1% | 53.8% | 24.3% | -3.55% (active) |
| CCCCC1=c2c([nH]c3ccc(OC)cc23)=NC2C=CC=NC12 (stereo not given) | 98.8% | 72.1% | 108% | 79.9% | 92.8% | 93.1% | 106% | 93.7% | 126% | 101% |
| COc1ccc(-n2cc(COc3ccc4c5ccnc(C)c5n(CC(C)C)c4c3)nn2)cc1 | 88.3% | 27.3% | 71.2% | 73.1% | 57.5% | 79% | 60.6% | 82.6% | 52.7% | 71.5% |
| CN1CCN(/C=C2\CC(C(=O)NCc3ccc(Cl)cc3Cl)NC2=O)CC1 (stereo not given) | 108% | 95.7% | 98.6% | 104% | 103% | 97.9% | 110% | 102% | 93.2% | 110% |
| Nc1c(C(=O)c2ccccc2)sc2nc(-c3cc4ccccc4o3)cc(-c3ccc(Cl)cc3)c12 | 90.8% | 102% | 101% | 85.5% | 113% | 94.8% | 129% | 105% | 104% | 107% |
| Cn1c2ccccc2c2c(OC(=O)c3ccccc3)c3c(nc21)-c1ccccc1C3 | 104% | 104% | 104% | 85.6% | 109% | 96.4% | 100% | 102% | 95.7% | 93.8% |
| N#Cc1ccc(N2Cc3cc(Cl)ccc3OC3=C2C(=O)N(Cc2ccc(F)cc2)C3=O)cc1 | -91.8% (active) | -21.6% (active) | -72.3% (active) | -0.424% (active) | -56.8% (active) | -58.4% (active) | 66.6% | -65.7% (active) | -64% (active) | -68.4% (active) |
| Nc1cc(N)c(S(=O)(=O)O)cc1N=Nc1cc([N+](=O)[O-])ccc1O | 111% | 80.8% | 103% | 103% | 103% | 102% | 107% | 102% | 99.2% | 100% |
| COc1cc2nc3c(=O)n(-c4ccc(C#N)cc4)cnn3c(=O)c2cc1OC | 103% | 106% | 87.5% | 103% | 100% | 88.5% | 99.8% | 94.9% | 110% | 94.1% |
| Cc1c(Cl)cccc1NC(=O)c1sc2nc3c(cc2c1N)CCCCC3 | 15.6% | 8.36% (active) | 68.9% | 48.4% | 22.8% | 54.2% | 32% | 13.9% | 67% | 2.84% (active) |
| CCSc1ccc(C2C(Br)C(=O)N2c2cc(OC)c(OC)c(OC)c2)cc1 (stereo not given) | 12.3% | 8.26% (active) | 70.1% | 19.7% | 2.05% (active) | 38.7% | 15.7% | -1.17% (active) | 45.2% | 4.2% (active) |
| Cc1nccc2c3ccc(OCc4cn(-c5ccc(Cl)cc5)nn4)cc3n(CC(C)C)c12 | 54.1% | 8.22% (active) | 0.392% (active) | 27.8% | 0.754% (active) | 57.3% | 15.4% | 22.2% | 4.16% (active) | 23.2% |
| COc1ccccc1Nc1nnc(-c2ccc(Cl)cc2)o1 | 72.3% | 11.7% | 46.3% | 63.5% | 74.6% | 60.5% | 40.3% | 57.1% | 65.8% | 21.7% |
